Laboratory results published in the supplement of paper PMC10849652.
About 7,900 targets were measured; listed, in parts, are those with a hit and a random draw of the rest. About 0.6% of all pairs of compound and target were hits.

compound: c1cn2cc(-c3ccc4cn[nH]c4c3)nc(Nc3ccc(N4CCOCC4)cc3)c2n1 [entospletinib]; assay: log2 fold change, soluble protein after heating vs DMSO (PISA); higher = thermal stabilisation; K562 cells, 10 uM, 30 min; active = over 0.2 and 3.5 SD of the protein, either way, in both replicates (recomputed)
In short: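 For each measurement, 10 μM compound was applied for 30 min to K562 cells at 2×10^6 cells/mL. Aliquots were heated for 3 min across 48°C-58°C, pooled, and extracted in PBS with 0.5% NP-40 at 4°C; the supernatant after 21,000xg for 90 min was soluble protein. This was quantified by TMTpro 16plex LC-MS/MS with channel sums equalised, and thermal stability was reported relative to control samples from duplicates, on a log2 fold-change scale.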

Chain of UniProt P0C0S5 (P0C0S5 whole entry, looked up): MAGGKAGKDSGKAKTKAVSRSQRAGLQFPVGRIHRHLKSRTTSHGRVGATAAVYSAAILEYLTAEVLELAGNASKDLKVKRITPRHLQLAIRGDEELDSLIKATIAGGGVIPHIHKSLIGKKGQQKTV
Chain of UniProt Q92664 (Q92664 whole entry, looked up): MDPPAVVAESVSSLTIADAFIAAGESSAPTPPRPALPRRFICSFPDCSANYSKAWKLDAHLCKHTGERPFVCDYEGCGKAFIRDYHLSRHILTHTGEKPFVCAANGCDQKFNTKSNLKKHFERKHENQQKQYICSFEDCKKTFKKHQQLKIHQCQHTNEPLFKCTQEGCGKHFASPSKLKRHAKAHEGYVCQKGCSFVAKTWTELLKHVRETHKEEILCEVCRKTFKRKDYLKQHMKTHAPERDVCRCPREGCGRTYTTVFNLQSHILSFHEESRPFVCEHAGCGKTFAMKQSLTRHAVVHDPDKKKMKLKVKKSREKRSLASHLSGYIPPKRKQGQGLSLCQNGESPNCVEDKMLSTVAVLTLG
Chain of UniProt O75146 (O75146 whole entry, looked up): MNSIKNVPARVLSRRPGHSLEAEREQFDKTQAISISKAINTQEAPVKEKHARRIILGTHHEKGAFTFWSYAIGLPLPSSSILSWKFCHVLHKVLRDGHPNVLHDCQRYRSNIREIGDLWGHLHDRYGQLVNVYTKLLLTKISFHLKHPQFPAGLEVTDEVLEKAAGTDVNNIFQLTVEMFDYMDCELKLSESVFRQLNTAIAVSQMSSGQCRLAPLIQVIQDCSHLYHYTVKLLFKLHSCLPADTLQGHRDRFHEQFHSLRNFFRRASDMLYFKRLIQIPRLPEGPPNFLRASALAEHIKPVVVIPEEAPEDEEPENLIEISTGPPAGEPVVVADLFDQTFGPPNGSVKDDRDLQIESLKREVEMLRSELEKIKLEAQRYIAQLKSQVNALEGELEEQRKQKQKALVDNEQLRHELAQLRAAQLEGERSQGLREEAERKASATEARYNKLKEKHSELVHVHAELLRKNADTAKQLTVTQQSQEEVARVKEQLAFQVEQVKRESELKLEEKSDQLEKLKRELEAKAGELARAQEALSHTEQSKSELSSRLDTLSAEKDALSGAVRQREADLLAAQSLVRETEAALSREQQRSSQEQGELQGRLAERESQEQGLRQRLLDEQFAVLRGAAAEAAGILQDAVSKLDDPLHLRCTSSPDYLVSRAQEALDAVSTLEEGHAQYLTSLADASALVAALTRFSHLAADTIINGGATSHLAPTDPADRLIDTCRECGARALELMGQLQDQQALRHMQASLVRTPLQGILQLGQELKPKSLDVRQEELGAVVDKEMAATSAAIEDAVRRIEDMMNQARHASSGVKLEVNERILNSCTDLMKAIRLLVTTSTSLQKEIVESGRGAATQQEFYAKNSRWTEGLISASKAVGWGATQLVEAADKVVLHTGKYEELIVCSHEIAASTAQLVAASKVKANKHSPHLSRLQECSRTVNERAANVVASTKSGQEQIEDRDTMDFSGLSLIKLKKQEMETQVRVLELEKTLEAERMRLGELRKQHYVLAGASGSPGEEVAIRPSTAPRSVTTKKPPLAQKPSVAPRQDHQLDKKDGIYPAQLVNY
Chain of UniProt P04035 (P04035 whole entry, looked up): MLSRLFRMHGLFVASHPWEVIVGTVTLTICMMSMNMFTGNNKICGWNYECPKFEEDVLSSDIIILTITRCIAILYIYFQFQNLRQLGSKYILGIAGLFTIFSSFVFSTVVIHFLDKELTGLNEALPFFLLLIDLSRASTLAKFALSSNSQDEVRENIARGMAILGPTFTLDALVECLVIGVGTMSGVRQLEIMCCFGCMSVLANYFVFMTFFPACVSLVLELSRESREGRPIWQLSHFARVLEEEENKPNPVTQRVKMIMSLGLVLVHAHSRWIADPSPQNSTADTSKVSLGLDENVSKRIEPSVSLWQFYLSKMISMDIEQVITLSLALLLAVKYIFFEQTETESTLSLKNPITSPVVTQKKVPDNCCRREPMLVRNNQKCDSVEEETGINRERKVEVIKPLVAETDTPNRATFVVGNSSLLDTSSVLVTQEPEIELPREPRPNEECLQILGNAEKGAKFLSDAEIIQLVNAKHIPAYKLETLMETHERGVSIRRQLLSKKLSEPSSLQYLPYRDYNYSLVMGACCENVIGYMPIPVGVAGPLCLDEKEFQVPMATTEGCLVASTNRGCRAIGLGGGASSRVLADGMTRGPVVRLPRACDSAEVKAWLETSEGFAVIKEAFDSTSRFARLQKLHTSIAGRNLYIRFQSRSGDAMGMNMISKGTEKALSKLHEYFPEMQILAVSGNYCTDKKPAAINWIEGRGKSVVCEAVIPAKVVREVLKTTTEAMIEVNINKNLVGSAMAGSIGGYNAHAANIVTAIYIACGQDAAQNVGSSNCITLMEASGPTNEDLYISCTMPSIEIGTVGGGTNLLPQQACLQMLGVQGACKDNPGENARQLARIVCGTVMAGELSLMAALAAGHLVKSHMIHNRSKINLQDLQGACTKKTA
Chain of UniProt Q10472 (Q10472 whole entry, looked up): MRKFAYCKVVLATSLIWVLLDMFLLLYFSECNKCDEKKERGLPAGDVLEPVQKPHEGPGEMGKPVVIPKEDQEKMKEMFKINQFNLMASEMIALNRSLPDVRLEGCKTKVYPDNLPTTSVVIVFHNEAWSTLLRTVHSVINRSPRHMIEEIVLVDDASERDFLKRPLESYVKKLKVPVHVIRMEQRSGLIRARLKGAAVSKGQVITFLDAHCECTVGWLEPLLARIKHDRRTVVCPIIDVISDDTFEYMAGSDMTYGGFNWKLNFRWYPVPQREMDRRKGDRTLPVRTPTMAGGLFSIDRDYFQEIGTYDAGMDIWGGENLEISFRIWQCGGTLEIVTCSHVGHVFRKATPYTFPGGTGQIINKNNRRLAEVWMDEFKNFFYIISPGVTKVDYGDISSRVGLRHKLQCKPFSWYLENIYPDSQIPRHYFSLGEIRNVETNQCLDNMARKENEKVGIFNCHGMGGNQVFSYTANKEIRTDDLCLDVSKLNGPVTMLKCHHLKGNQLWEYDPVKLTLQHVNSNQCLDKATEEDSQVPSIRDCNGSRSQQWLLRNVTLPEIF
Chain of UniProt I6L899 (I6L899 whole entry, looked up): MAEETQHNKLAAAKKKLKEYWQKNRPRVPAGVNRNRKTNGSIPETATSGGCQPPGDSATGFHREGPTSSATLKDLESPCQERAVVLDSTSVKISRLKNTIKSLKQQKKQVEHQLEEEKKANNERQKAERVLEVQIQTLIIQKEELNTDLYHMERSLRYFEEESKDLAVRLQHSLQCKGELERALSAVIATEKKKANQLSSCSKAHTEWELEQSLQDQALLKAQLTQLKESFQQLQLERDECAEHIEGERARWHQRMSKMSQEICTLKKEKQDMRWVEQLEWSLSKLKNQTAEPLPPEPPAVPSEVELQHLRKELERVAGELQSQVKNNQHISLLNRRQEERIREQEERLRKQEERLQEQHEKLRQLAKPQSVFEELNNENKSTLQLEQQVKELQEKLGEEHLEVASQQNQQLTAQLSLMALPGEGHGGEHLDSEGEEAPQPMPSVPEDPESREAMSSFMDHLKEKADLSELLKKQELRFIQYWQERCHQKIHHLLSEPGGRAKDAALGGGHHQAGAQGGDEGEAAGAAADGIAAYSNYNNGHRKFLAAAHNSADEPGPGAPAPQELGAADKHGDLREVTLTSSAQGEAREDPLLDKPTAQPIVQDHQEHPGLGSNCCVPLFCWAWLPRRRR
Chain of UniProt P30519 (P30519 whole entry, looked up): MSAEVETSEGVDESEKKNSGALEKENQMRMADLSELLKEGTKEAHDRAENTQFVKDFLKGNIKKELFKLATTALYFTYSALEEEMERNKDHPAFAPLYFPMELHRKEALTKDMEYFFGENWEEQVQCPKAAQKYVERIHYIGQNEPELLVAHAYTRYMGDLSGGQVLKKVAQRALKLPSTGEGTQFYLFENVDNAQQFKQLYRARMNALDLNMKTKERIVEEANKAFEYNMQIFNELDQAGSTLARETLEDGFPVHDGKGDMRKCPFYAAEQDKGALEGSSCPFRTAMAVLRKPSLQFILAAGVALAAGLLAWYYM
Chain of UniProt Q9BTY2 (Q9BTY2 whole entry, looked up): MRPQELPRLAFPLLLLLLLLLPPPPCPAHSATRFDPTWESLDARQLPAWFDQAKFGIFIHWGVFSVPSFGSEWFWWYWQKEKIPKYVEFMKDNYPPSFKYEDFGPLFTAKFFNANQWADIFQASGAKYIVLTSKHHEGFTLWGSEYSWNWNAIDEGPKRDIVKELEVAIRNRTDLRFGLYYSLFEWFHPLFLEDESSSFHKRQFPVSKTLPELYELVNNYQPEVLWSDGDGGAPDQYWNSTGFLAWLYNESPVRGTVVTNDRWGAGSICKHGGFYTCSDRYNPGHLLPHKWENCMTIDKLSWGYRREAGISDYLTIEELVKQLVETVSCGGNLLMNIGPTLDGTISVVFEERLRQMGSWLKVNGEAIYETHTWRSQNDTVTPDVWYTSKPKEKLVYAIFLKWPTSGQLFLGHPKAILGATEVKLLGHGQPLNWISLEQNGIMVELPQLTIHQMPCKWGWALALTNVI
Chain of UniProt Q9Y3D6 (Q9Y3D6 whole entry, looked up): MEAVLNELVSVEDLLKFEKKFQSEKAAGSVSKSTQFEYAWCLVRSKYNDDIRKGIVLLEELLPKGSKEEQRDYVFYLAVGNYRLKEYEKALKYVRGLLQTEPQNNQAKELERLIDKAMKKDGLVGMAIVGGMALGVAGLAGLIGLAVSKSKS
Chain of UniProt Q8IVV7 (Q8IVV7 whole entry, looked up): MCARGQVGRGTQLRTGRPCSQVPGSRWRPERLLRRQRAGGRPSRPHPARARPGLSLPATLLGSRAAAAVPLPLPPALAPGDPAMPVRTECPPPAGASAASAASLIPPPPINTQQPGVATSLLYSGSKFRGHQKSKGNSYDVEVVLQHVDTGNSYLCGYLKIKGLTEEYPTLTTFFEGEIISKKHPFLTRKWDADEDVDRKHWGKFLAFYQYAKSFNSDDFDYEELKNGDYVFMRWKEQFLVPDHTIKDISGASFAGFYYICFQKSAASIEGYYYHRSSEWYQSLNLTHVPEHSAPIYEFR

log2 fold change, inactive:
HDAC7 isoform 5 (UniProt Q8WUI4) -0.024
HMOX2 (UniProt P30519) 0.014
FNTB (UniProt P49356) -0.143
HSPA8 (UniProt P11142) 0.043
GUK1 isoform 2 (UniProt Q16774) 0.093
H3-3A (UniProt P84243) -0.131
GSTT1 (UniProt P30711) 0.013
GOLGA8R (UniProt I6L899) -0.056
HDAC6 (UniProt Q9UBN7) 0.034
FBXO6 (UniProt Q9NRD1) -0.055
H2AZ1 (UniProt P0C0S5) -0.001
GID4 (UniProt Q8IVV7) -0.021
HMGCR isoform 3 (UniProt P04035) -0.29
GIGYF2 (UniProt Q6Y7W6) -0.02
GLYR1 (UniProt Q49A26) 0.041
FIS1 (UniProt Q9Y3D6) 0.038
GALNT1 (UniProt Q10472) 0.01
FUCA2 (UniProt Q9BTY2) -0.016
GSTO1 (UniProt P78417) -0.046
HIP1R (UniProt O75146) -0.029
ICAM1 (UniProt P05362) -0.007
GTF3A (UniProt Q92664) 0.033

log2 fold change, active:
HK2 (UniProt P52789) -0.54
